Records with an inconclusive call do not appear. Calls of active or inactive are those of the source. Calls follow the shape of the dose curve; as a rule, active = well fitted inhibition curve with a large enough effect; inconclusive = small, poorly fitted or top-dose-only effect; inactive = flat fitted curve, though single readings scatter.
Columns and labels:
Assay in all cases: qHTS profiling for inhibitors of Plasmodium falciparum proliferation (AID 504749); also: nearly all actives have a fitted effect of over 60% in size
Conditions in all cases: P. falciparum in erythrocytes, SYBR Green DNA, 72 h; series mostly up to 28.7 µM
7G8 = tested on: 7G8
How it was run: (§1)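 Each compound contacts P. falciparum-infected red blood cells for 72 h at 37 C; lysis buffer (Tris, EDTA, saponin, Triton X, SYBR Green I) is added and fluorescence measured next morning; values normalized to controls.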

ATS189 = tested on: ATS189
How it was run: as §1

CP185 = tested on: CP185
How it was run: as §1

CP194 = tested on: CP194
How it was run: as §1

CP203 = tested on: CP203
How it was run: as §1

CP211 = tested on: CP211
How it was run: as §1

CP215 = tested on: CP215
How it was run: as §1

CP265 = tested on: CP265
How it was run: as §1

CP297 = tested on: CP297
How it was run: as §1

CP305 = tested on: CP305
How it was run: as §1

CP315 = tested on: CP315
How it was run: as §1

CP325 = tested on: CP325
How it was run: as §1

CP329 = tested on: CP329
How it was run: as §1

DIV14 = tested on: DIV14
How it was run: as §1

FAB9 = tested on: FAB9
How it was run: as §1

ICS = tested on: ICS
How it was run: as §1

JCK = tested on: JCK
How it was run: as §1

PC15 = tested on: PC15
How it was run: as §1

PC49 = tested on: PC49
How it was run: as §1

TAB113 = tested on: TAB113
How it was run: as §1

Measured: Potency

CC1(C)S[C@@H]2[C@H](N)C(=O)N2C1C(=O)O (stereo not given in full)
inactive: all assays above

[S]=[Sb][S][Sb]=[S]
inactive: all assays above

Reference: PubChem BioAssay (NCATS)
